Measured values published in PubChem BioAssay (NCI).
The panel holds about 83,000 compounds, 20% with a hit somewhere; the sample as a whole holds those more often.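 Assay: single dose, 48 h. Readout: percent growth (0 = no net growth; negative = cell death). Active: <10.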 Unmarked numbers belong to inactive results. Calls of active or inactive are those of the source.

tested on: SR leukemia; experiment: NCI-60 one-dose screen, 48 h (100 = growth as untreated, 0 = no growth, -100 = all killed); details: 10 µM unless noted

For O=S(=O)(NCCCNc1cc(-c2cn(-c3ccccc3)nc2-c2cccc(O)c2)ccn1)c1ccc(Cl)cc1, which growth is on record?
Its growth is 4.43% (active).

COc1ccc(-c2nc3sccn3c2-c2ccnc(NCCCNS(=O)(=O)c3ccc(C)cc3)n2)cc1 was tested. Which growth did it give?
The growth was 33.1%.

For O=C1c2ccccc2C(=O)c2c1oc1oc3c(c(=O)c21)c(=O)n(-c1ccccc1)c1ccccc31, which growth is on record?
Its growth is 11.4%.

How did the growth turn out when C#CCC1(c2ccc(F)c(F)c2)NS(=O)(=O)c2ccccc21 (stereo not drawn) was run?
Its growth is 76%.

Cc1nc(Nc2cccnc2)sc1C(=O)/C=C/c1ccc(F)cc1 was tested. Which growth did it give?
The growth was 18.6%.

With CCC#CC[C@H]1C/C=C2/C(=O)C=C[C@@H]2C/C=C\CCCC(=O)O1 as the compound, how does the growth read?
Its growth is 5.38% (active).

How did the growth turn out when CNC(=O)Cc1nc(-c2cccc(NS(=O)(=O)c3c(F)cccc3F)c2F)c(-c2ccnc(Nc3ccccc3)n2)s1 was run?
Its growth is 76.4%.

Which growth does the source give for CC(=O)Nc1ccc2c(c1)/C(=C\C=C/c1ccc([N+](C)(C)C)cc1)c1ccccc1-2 here?
The growth was 90%.

Which growth does the source give for COc1cc(OC)cc(-c2n[nH]nc2-c2ccc3c(c2)OCO3)c1 here?
Its growth is 14.4%.

With O=C1CCC/C=C\C[C@H]2C=CC(=O)/C2=C/C[C@H](C/C=C\CC(F)(F)F)O1 as the compound, how does the growth read?
Its growth is 4.02% (active).

Which growth does the source give for O=C(Nc1cccc(Cl)c1)c1cc([N+](=O)[O-])ccc1O here?
Its growth is 57%.

How did the growth turn out when O=C1N=C(c2c(-c3[nH]c(=O)c4ccc(Br)cc4c3O)c(O)c3ccccc3c2O)C(=O)c2cc(Br)ccc21 was run?
The growth was 20.8%.

COc1cc(-n2nc(C(=O)Nc3ccc(C(=O)O)cc3)nc2-c2ccccc2)cc(OC)c1OC was tested. Which growth did it give?
The growth was 118%.
